The record followed here is PMC7862700, “An all-to-all approach to the identification of sequence-specific readers for epigenetic DNA modifications on cytosine”.

What all share (assay): DAPPL (digital affinity profiling via proximity ligation, sequencing); 10 mM Tris-HCl pH 7.5, 50 mM NaCl, 1 mM DTT, 4% glycerol, room temperature, 30 min; GST-TFs on glutathione beads, 16-mer random dsDNA library, 0.1% formaldehyde crosslink after washing; high values mean tight binding
One experiment deals with T1, FLI1 (Homo sapiens, UniProt Q01543 1-452).
T1 sequence: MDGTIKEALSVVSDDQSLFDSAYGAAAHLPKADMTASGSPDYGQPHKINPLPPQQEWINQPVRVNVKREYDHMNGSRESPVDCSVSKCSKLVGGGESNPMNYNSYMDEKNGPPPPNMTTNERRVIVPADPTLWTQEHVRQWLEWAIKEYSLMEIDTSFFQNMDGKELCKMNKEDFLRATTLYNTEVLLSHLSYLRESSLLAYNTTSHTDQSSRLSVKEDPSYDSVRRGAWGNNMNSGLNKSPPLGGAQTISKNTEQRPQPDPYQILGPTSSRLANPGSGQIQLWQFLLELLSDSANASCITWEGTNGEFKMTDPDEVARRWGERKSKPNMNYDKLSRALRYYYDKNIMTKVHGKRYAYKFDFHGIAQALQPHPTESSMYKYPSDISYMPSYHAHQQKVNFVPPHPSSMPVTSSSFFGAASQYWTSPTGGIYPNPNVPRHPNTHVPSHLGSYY
The note with it: protein: recombinant; tags: N-terminal GST; dsDNA, one strand shown. The essentials: (§1)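 Human transcription factors fused to GST were expressed in yeast, captured on glutathione beads, given DNA barcodes and pooled with a GST-only negative control. Pools were incubated with 200 nmole of a 16-mer random double-stranded DNA library in Tris/NaCl/DTT/glycerol buffer at room temperature for 30 min. They were then washed, crosslinked with 0.1% formaldehyde, proximity-ligated (BsaI/T4 ligase, 1 h, 37 °C), PCR-amplified and sequenced on an Illumina NextSeq500. Binding signal is each 6-mer's read frequency for a factor divided by its frequency for the GST control.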

The next experiment has as its target T2, ELK1 (Homo sapiens, UniProt P19419 1-428).
T2 sequence: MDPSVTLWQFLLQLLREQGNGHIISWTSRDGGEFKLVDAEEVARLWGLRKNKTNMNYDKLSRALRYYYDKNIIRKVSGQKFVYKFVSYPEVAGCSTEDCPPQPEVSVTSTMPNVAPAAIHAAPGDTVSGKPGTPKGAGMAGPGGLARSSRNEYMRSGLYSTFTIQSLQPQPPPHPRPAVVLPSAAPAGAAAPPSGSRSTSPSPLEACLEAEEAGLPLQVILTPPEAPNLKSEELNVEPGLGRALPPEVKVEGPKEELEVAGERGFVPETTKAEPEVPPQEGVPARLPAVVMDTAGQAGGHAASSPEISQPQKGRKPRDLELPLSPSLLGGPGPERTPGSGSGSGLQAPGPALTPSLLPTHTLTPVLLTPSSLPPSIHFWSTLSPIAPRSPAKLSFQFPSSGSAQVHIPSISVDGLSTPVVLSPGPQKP
The note with it: protein: recombinant; tags: N-terminal GST; dsDNA, one strand shown. The essentials: as §1

The target of a further experiment is T3, ELK3 (Homo sapiens, UniProt P41970 1-407).
T3 sequence: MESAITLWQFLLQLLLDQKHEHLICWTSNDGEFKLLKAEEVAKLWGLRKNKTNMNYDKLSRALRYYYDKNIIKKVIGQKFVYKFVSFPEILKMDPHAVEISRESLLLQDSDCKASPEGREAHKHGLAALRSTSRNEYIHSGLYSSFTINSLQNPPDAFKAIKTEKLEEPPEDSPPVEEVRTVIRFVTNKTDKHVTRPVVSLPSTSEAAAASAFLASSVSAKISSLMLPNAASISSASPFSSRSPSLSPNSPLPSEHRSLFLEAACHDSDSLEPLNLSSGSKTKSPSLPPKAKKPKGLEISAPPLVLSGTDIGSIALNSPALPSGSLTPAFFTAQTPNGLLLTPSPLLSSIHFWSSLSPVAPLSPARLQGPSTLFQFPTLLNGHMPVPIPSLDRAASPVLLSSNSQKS
The note with it: protein: recombinant; tags: N-terminal GST; dsDNA, one strand shown. The essentials:
as §1

In another experiment the target is HSF1 (Homo sapiens, UniProt Q00613 1-529). As to conditions: protein: recombinant; tags: N-terminal GST; chain copies: 3; dsDNA, one strand shown. The essentials:
as §1

A further experiment addresses T4, ETV2 (Homo sapiens, UniProt O00321 1-342).
T4 sequence: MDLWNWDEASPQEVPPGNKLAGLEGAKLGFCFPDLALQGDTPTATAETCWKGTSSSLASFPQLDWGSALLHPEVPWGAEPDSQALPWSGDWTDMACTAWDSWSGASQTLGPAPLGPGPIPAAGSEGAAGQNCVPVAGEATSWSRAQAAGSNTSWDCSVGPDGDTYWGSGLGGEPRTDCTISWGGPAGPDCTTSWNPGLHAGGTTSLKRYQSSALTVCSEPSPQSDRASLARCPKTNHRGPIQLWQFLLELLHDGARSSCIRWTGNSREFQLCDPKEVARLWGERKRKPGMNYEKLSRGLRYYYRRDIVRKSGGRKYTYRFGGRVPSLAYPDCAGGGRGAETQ
The note with it: protein: recombinant; tags: N-terminal GST; dsDNA, one strand shown. In a few lines: as §1

The next experiment addresses T5, ELF3 (Homo sapiens, UniProt P78545 1-371).
T5 sequence: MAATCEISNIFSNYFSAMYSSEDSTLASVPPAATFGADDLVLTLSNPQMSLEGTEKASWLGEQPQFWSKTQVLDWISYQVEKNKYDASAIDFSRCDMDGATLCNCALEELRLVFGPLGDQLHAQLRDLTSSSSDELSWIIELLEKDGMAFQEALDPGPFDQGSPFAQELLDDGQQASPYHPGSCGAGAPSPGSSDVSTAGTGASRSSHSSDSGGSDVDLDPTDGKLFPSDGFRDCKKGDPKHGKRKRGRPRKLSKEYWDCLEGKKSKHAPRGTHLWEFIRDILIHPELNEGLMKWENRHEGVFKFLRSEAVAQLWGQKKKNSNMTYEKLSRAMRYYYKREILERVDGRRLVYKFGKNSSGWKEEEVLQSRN
The note with it: protein: recombinant; tags: N-terminal GST; dsDNA, one strand shown. In a few lines: as §1

Another experiment addresses T6, ETV3L (Homo sapiens, UniProt Q6ZN32 1-361).
T6 sequence: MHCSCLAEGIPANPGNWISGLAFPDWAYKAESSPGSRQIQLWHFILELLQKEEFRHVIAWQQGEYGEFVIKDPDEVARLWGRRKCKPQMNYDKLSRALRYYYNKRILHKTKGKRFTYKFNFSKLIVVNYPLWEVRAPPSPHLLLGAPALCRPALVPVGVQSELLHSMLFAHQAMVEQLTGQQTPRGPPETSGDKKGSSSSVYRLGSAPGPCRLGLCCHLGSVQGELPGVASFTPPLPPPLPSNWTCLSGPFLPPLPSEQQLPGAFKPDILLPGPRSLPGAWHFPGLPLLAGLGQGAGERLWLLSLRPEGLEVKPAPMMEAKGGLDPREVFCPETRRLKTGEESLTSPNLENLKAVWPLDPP
The note with it: protein: recombinant; tags: N-terminal GST; dsDNA, one strand shown. The essentials: as §1

HSF1, sequence (Q00613 whole entry): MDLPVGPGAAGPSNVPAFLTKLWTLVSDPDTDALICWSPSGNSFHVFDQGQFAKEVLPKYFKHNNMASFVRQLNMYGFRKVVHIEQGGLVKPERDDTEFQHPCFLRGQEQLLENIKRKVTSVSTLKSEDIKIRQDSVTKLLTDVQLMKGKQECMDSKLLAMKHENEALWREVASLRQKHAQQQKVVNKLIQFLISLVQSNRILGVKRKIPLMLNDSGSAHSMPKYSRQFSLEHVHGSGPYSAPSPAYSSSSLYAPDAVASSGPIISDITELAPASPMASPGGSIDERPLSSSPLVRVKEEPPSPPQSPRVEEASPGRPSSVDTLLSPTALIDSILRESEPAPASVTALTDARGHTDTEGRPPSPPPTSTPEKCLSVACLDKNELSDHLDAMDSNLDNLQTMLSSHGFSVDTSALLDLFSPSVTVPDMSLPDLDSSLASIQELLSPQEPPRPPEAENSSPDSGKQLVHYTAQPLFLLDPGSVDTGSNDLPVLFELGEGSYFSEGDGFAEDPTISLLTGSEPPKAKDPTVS

For the sequence CGCTAA, the binding signal with FLI1 was 1.01 fold enrichment (6-mer frequency, TF over GST control); with ELK1, 1.05 fold enrichment (6-mer frequency, TF over GST control); in the experiment with ELK3, 1 fold enrichment (6-mer frequency, TF over GST control); with HSF1 it was 1.09 fold enrichment (6-mer frequency, TF over GST control); with ETV2, 1.09 fold enrichment (6-mer frequency, TF over GST control); with ELF3, 1 fold enrichment (6-mer frequency, TF over GST control). In addition, the binding signal in the experiment with ETV3L was 1 fold enrichment (6-mer frequency, TF over GST control).
